# Laboratory results taken from PubChem BioAssay (EPA / NIEHS).
# A structure can be active in one record and inactive in another. Activity calls are given as the source filed them. The calls were made as follows: active = hit-call score of the fitted dose curve at least 0.9, where 1 is the maximum; inactive = score below 0.9.
# Target: Hepatocyte nuclear factor 6 (Homo sapiens) (UniProt Q9UBC0)
# Test: ATG_HNF6_CIS: Attagene CIS-FACTORIAL HepG2 Assay for human Hepatocyte Nuclear Factor 6 (HNF6) (AID 2282952)
# Details: HepG2 Attagene cis-factorial HNF6 reporter transcription; actives raise or lower the signal
# Description: ATG_CIS is a cell-based, multiplexed-readout assay that uses HepG2, a human liver cell line, with measurements taken at 24 hours after chemical dosing in a 24-well plate.ATG_HNF6_CIS is one of 52 assay component(s) measured or calculated from the ATG_CIS assay. It is designed to make measurements of mRNA induction, a form of inducible reporter, as detected with fluorescence intensity signals by Reverse transcription polymerase chain reaction (RT-PCR) and Capillary electrophoresis technology.Data from the assay component ATG_HNF6_CIS was analyzed into 1 assay endpoint. This assay endpoint, ATG_HNF6_CIS, was analyzed with bidirectional fitting relative to DMSO as the negative control and baseline of activity. Using a type of inducible reporter, measures of mRNA for gain or loss-of-signal activity can be used to understand the reporter gene at the transcription factor-level as they relate to the gene ONECUT1. Furthermore, this assay endpoint can be referred to as a primary readout, because this assay has produced multiple assay endpoints where this one serves a reporter gene function. To generalize the intended target to other relatable targets, this assay endpoint is annotated to the dna binding intended target family, where the subfamily is homeobox protein.
# Human liver HepG2 cells are transiently transfected with multiple reporter transcription units (MRTUs) in 6-well plates using FuGene 6 reagent (Roche; 3 ml FuGene/1 mg DNA). The MRTU constructs are regulated by a cis-regulating element (promoter). […] A major difference between the CIS and TRANS system is that in CIS activities of endogenous TFs are measured, whereas the TRANS assay evaluates changes in activities of exogenous, chimeric NR-Gal4 proteins. […] At the end of 24 hour incubation, total RNA was isolated using TriZol reagent (Invitrogen). The isolated RNA is then reverse-transcribed using oligo(dT) primer and Mo-MLV reverse transcriptase (Invitrogen) with DNAse I (Ambion) treatment for 30 min. The one-tenth of the produced cDNA was amplified by PCR using Taq DNA polymerase (Invitrogen) and two reporter sequence-specific primers. The PCR products were fluorescently labeled by primer extension with 6-arboxyfluorescein (6-FAM) 5'-labeled reporter sequence-specific primer (2 min at 95 C, 20 s at 68 C and 10 min at 72 C) and these products were digested with 5U of HpaI (New England Biolabs) for 2h at 37 C. The fragments were purified using Qiaquick PCR columns (Qiagen), analyzed on an ABI 3130xL genetic analyzer (Applied Biosystems) with peak positions identified by using a set of X-rhodamine (ROX)-labeled MapMarker1000 molecular weight standards (BioVentures). The raw capillary electrophoresis data was processed using Attagraph software (Attagene).
# Sequence of Hepatocyte nuclear factor 6 (Homo sapiens) (Q9UBC0 whole entry, looked up): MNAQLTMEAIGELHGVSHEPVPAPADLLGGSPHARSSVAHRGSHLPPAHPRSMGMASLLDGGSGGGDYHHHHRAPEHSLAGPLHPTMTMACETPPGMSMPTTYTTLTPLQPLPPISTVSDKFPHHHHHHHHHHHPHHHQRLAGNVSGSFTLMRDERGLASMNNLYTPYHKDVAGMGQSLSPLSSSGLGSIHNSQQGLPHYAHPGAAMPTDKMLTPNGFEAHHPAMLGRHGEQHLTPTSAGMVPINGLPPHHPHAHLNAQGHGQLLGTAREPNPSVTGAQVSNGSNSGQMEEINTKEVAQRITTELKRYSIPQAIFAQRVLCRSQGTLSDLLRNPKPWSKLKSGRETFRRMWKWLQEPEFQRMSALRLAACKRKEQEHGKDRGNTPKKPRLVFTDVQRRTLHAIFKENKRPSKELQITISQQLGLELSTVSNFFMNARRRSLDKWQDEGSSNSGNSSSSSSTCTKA
Compound,outcome,AC50
Oc1cccc2c(O)cccc12,inactive,
FCOC(C(F)(F)F)C(F)(F)F,inactive,
FC(F)(F)C1(F)C(F)(F)C(F)(F)C(F)(F)C1(F)F,inactive,
O=C(O)C(=O)O,inactive,
Nc1ccn([C@@H]2O[C@H](CO)[C@@H](O)C2O)c(=O)n1 (stereo not given in full),inactive,
CCCCCCc1ccc(N)cc1,inactive,
CCOC=O,inactive,
CCCCCCCCC(C)=O,inactive,
Cn1sccc1=O,inactive,
O=C1c2ccc(O)c(O)c2C(=O)c2c(O)ccc(O)c21,inactive,
CN(C)c1ccc(C(=C2C=CC(=[N+](C)C)C=C2)c2ccccc2)cc1,inactive,8.34 µM (active)
Cc1cncc(C)c1,inactive,
O=S(=O)(O)C(F)(F)C(F)(F)C(F)(F)C(F)(F)C(F)(F)C(F)(F)C(F)(F)C(F)(F)C(F)(F)C(F)(F)F,inactive,
CCc1cccc(CC)c1NC(=O)C(=O)O,inactive,
O=C(O)CCC(F)(F)C(F)(F)C(F)(F)C(F)(F)C(F)(F)F,inactive,
CCCCCCCCCCCCCCCC(=O)OC,inactive,
Cc1cc(Cc2cc(C)cc(C(C)(C)C)c2O)c(O)c(C(C)(C)C)c1,,176 µM (active)
COC1=CC(=O)C[C@@H](C)[C@]12Oc1c(Cl)c(OC)cc(OC)c1C2=O,inactive,
Cc1ccc(S(=O)(=O)O)cc1,inactive,

Compound,outcome,AC50
C=CC(F)(F)C(F)(F)C(F)(F)C(F)(F)F,inactive,
NC(=NCCCCCCN=C(N)/N=C(\N)Nc1ccc(Cl)cc1)/N=C(\N)Nc1ccc(Cl)cc1,inactive,25.7 µM (active)
CC(O)COc1ccccc1 (stereo not given),inactive,
FC(F)=C(F)C(F)(F)C(F)(F)C(F)(F)C(F)F,inactive,
COC(=O)C(F)(F)C(F)(F)C(F)(F)F,inactive,
CCCCCCCCCCCC[N+](C)(C)CCCCCCCCCCCC,inactive,
Cc1cc(=O)oc2cc(O)ccc12,inactive,
c1cc2cccc3c4cccc5cccc(c(c1)c23)c54,inactive,
CC(C)C=O,inactive,
c1cc[nH]c1,inactive,
O=P(O)(O)CCC(F)(F)C(F)(F)C(F)(F)C(F)(F)C(F)(F)C(F)(F)F,inactive,
CC(C)(C)c1ccc(CCC=O)cc1,inactive,
O=C(NO)c1ccccc1,inactive,
CCC(C)c1ccccc1O (stereo not given),inactive,
CCC1CO1 (stereo not given),inactive,
C=CC(=O)OCC(CO)(COCC(COC(=O)C=C)(COC(=O)C=C)COC(=O)C=C)COC(=O)C=C,inactive,
C=CCOCC(CO)(CO)CO,inactive,
CCCCCCCCC1CCC(=O)O1 (stereo not given),inactive,
CCCCCCCCCCCC(=O)O,inactive,
